{
  "source": "PubChem BioAssay (NCATS)",
  "data": [
    {"molecular_target": "Catechol O-methyltransferase (Homo sapiens) (UniProt P21964)", "sequence (P21964 whole entry, looked up)": "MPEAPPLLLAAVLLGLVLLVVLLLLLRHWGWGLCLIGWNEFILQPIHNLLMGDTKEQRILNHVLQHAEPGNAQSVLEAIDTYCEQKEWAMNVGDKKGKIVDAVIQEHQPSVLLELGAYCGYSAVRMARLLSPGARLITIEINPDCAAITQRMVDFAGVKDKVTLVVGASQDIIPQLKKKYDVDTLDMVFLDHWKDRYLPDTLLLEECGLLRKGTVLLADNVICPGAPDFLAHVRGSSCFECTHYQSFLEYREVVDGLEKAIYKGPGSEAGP", "assay": "Confirmatory Screen for Target Class Profiling of Small Molecule Inhibitors of Methyltransferases (AID 1745852)", "conditions": "MTase-Glo luminescence, SAH detection, recombinant enzyme; measured here: COMT max response; stronger effect = lower value", "units": {"activity": "%"}, "values": [
      {"smiles": "COc1ccc(N2C(=O)c3ccc(-c4ccco4)n3CC2(C)C(=O)NCc2ccccc2)cc1OC", "note": "(configuration not stated)", "activity": -7.65},
      {"smiles": "O=C(NCCc1ccccc1)c1ccc(CN2C(=O)CCn3nc(-c4ccccc4)cc32)cc1", "activity": -6.47},
      {"smiles": "c1ccc(Cn2cc(CN3CCN(c4ccncc4)CC3)c(-c3cc4ccccc4o3)n2)cc1", "activity": 5.39},
      {"smiles": "Cc1nc(NC(=O)C2CC(=O)N(c3n[nH]c4cc(Br)ccc34)C2)sc1C", "note": "(configuration not stated)", "activity": 11.1},
      {"smiles": "Cc1ccc(NS(=O)(=O)c2ccc3[nH]c(=O)[nH]c3c2)cc1F", "activity": -8.47},
      {"smiles": "CN1CCN(C)c2cnc(-c3cnn(Cc4ccccc4)c3)cc2C1", "activity": 6.86},
      {"smiles": "CCCC1c2cccn2CCN1C(=O)NC1(CC(=O)OCC)CCCCC1", "note": "(configuration not stated)", "activity": -3.29},
      {"smiles": "O=C(c1ccc(C2CCCNC2)cc1)N1CCN(c2ccncc2)CC1", "note": "(configuration not stated)", "activity": 3.41},
      {"smiles": "Cc1cnc(C2CCC2)n1C1CCN(C(=O)CCC2CCCC2)CC1", "activity": -8.04},
      {"smiles": "COc1ccc(OC)c(NC(=O)c2sc(=S)n3c2[nH]c(=O)c2ccc(Cl)cc23)c1", "activity": -83.1},
      {"smiles": "Cc1noc2c(N3CCOCC3)cc(-c3cccs3)nc12", "activity": -4.75},
      {"smiles": "COc1cccc(-c2cccc(C(=O)N3C[C@H](CO)C[C@H](CN(C)C)C3)c2)c1", "activity": 7.14},
      {"smiles": "CCCC1c2cccn2CCN1C(=O)Nc1ccc(Br)cc1", "note": "(configuration not stated)", "activity": -7.6},
      {"smiles": "O=C(Nc1ccc2ncnc(N3CCCCC3)c2c1)c1cc(F)ccc1F", "activity": -70.5},
      {"smiles": "CC(C)CCNC(=O)c1ccc2c(=O)[nH]c3c(C(=O)NC(C)C)sc(=S)n3c2c1", "activity": -37.8},
      {"smiles": "COc1ccc2[nH]c(CNc3cc(C4CC(N)C4)nc(C)n3)cc2c1", "note": "(configuration not stated)", "activity": -1.03},
      {"smiles": "CCC1CCCCN1CCCNC(=O)Cn1ccc2cc(S(=O)(=O)N3CCCCC3)ccc21", "note": "(configuration not stated)", "activity": 1.17}
    ]}
  ]
}
